JMJD2A Tudor inh: blocks the human JMJD2A Tudor domain; O75164; AlphaScreen JMJD2A-Tudor / H3K4me3 peptide binding; Potency, µM (doses to about 114 µM), inactives show at the top dose activity change, negative = inhibition, usual class: inhibitors; 390,000 compounds, 4.4% hits; AID 504339; note: potency is the fitted concentration of half-maximal effect; % is set by controls: 0 for no effect and ±100 for the full control effect; nearly all actives have a fitted effect of over 50% in size
L3MBTL1 block: inhibitors of human L3MBTL1. 230,000 compounds, 0.66% hits. AID 485360. Potency, µM (top dose mostly 57.1 µM), inactives show top-dose activity, negative = inhibition, actives largely listed as inhibitors. AlphaScreen L3MBTL1–H3K9me1 peptide binding; note: potency is the fitted concentration of half-maximal effect; % is set by controls: 0 for no effect and ±100 for the full control effect; nearly all actives have a fitted effect of over 60% in size
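First, the protein-peptide complex forms for 30 min at room temperature (L3MBTL1 50 nM, biotinylated H3K9me1 peptide 75 nM). Next, compounds are pin-transferred and incubated 30 min. Finally, AlphaScreen beads are added and read after 30 min.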
BAZ2B inh: blocks human BAZ2B | 360,000 compounds, 4.4% hits | Q9UIF8 | AlphaScreen BAZ2B-H3K14Ac peptide displacement | Potency, µM (top dose mostly 114 µM), inactives show top-dose activity change, negative = inhibition, hits mostly inhibitors; note: potency is the fitted concentration of half-maximal effect; % is set by controls: 0 for no effect and ±100 for the full control effect; nearly all actives have a fitted effect of over 60% in size
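Inhibition is scored as reduced AlphaScreen emission. The BAZ2B/b-H3(5-23)K14Ac complex (50 nM each) in PBS pH 7.4, 0.01% Tween-20 meets compound (up to 110 uM) for 30 min at RT before bead addition.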
HP1b chromo inh: HP1-beta chromodomain-methylated histone interaction inhibition; P83916; AlphaScreen HP1-beta / biotin-H3K9me3 peptide binding; Potency, µM (titrated, usually from 114 µM), for the others: top-dose activity change, negative = inhibition, hits mostly inhibitors; 390,000 compounds, 0.56% hits; AID 540317; note: potency is the fitted concentration of half-maximal effect; nearly all actives have a fitted effect of over 70% in size
Target sequence (P83916 whole entry, looked up): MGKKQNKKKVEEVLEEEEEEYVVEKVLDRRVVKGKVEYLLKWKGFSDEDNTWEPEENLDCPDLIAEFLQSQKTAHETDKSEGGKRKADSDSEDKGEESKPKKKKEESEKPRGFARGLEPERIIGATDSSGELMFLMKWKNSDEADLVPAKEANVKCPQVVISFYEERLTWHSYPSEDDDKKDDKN
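AlphaScreen: HP1-beta (50 nM) preformed 30 min with biotin-H3(1-18)K9me3 peptide (50 nM) in PBS pH 7.4, 0.01% Tween-20. Compound added for 30 min at RT, then streptavidin donor/nickel chelate acceptor beads (10 ug/mL) for 30 min.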
PI5P4K alpha inh: inhibitors of human PI5P4K alpha | PI5P4Kalpha enzyme, ADP-Glo luminescence, 60 min; stronger effect = lower value | max response, % | 330,000 compounds, 1.2% hits; active = max response of -50% or lower; inconclusive = between -30% and -50%; inactive = -30% or higher; note: value at the top dose of about 77 µM; % is set by controls: 0 for no effect and ±100 for the full control effect
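qHTS, 1536-well: enzyme/substrate mix, compound by pin tool, 5 microM ATP final; RT 60 min; ADP-Glo reagents 1 (45 min) then 2 (30 min); luminescence.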
G9a block: inhibitors of human histone lysine methyltransferase G9a; Q96KQ7; G9a H3K9 monomethylation, AlphaScreen, 2 h; Potency, µM (series often up to 102 µM), for inactives: at the top dose activity, negative = inhibition, most hits filed as inhibitors; 350,000 compounds, 8.8% hits; note: potency is the fitted concentration of half-maximal effect; % is set by controls: 0 for no effect and ±100 for the full control effect; nearly all actives have a fitted effect of over 75% in size
Target sequence (Q96KQ7 913-1193 limits assumed): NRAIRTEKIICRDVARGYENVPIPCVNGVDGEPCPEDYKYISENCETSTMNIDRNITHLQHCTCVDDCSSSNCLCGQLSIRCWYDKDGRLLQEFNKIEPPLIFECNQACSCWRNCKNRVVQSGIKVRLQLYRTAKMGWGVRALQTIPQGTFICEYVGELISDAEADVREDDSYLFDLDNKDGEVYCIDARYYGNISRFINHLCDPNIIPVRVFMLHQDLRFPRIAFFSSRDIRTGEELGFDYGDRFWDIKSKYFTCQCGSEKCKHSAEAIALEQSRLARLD
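Methyltransferase reactions run at room temperature for 2 h (20 nM enzyme, 500 nM biotin-H3K9 peptide, 20 uM SAM) after a 15 min compound preincubation; product detected by AlphaScreen beads and anti-H3K9me1 antibody.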
Starred values were filed as active, the others as inactive; ? = inconclusive; · = no result shown; ! = not active in a repeat; [ ] = another dose, or the depositor's remark. A selection: hits, their analogues and other compounds. The true share with any hit is near 11%. Unless noted, calls come from the whole dose curve; as a rule, active = well fitted inhibition curve with a large enough effect; inconclusive = small, poorly fitted or top-dose-only effect; inactive = no such curve, though single readings can be large or run the other way.

SMILES	JMJD2A Tudor inh	L3MBTL1 block	BAZ2B inh	HP1b chromo inh	PI5P4K alpha inh	G9a block
Cc1nnc2c3ccccc3nc(Nc3ccccc3C(=O)O)n12	?	·	-32%	-5%	·	-35%[59 µM]
Cc1cc(N2CCOCC2)ccc1/C=C\[N+](=O)[O-]	-14%	4%	?	-9%	4	6.3µM*
CCOCCCNC(=O)c1c(NC(=O)c2cc(=O)c3cc(C)c(C)cc3o2)sc2c1CCC2	-7%	·	25%	64%	·	6%[59 µM]
CC[n+]1c(C)sc2sc3ccccc3c21	·	·	25µM*	·	·	1µM*
Cc1ccc(N2C(=O)N(CC(=O)N3c4ccccc4CC3C)C(=O)C2C)cc1 (stereo unspecified)	-16%	-9%	-5%	16%	10	45µM*
COc1ccc(CN(C(=O)/C=C/c2ccco2)C2CCS(=O)(=O)C2)cc1OC (stereo unspecified)	-15%	·	?	23%	-2	40µM*
COc1ccc(S(=O)(=O)CCC(=O)Nc2c(C)cccc2C)cc1	-9%	·	2%	36%	-6	40µM*
Cc1ccc(Nc2nnc(C)c(=O)[nH]2)cc1	2%[11.4 µM]	6%	-2%	-4%	-4	1%
Cc1ccc(C)c(N2CCN(C(=O)CN3C(=O)COc4ccc(S(=O)(=O)N5CCC(C)CC5)cc43)CC2)c1	0%	·	-19%	41%	·	5%[59 µM]
COc1ccc(Cn2c(=O)sc3ccccc3c2=O)cc1	116%	36%	65%	118%[57 µM]	9	133%
CC(C)Sc1ncc(Cl)c(C(=O)Nc2nc3ccc(S(C)(=O)=O)cc3s2)n1	-10%	·	24%	71%	·	54%[59 µM]
Cc1cc(C)n2nc(C(=O)Nc3ccc(N4CCOCC4)cc3)nc2n1	-6%	·	-8%	35%	-9	10µM*
FC(F)(F)c1cc(CCN2CCNC[C@H]2Cc2cccc3ccccc23)cc(C(F)(F)F)c1	?	-6%	50µM*	-11%	44	?
O=C(O)/C=C/C(=O)Nc1ccc(Cl)c(C(=O)O)c1	-15%	-28%	?	33%	-21	?
Cc1cc(C)nc(N/N=C/c2ccccc2OCC(=O)O)n1	2.5µM*	·	2%	0%	7	-4%[2.33 µM]
O=C1NC(c2ccc(Br)cc2)Nc2ccccc21 (stereo unspecified)	-6%	8%	1%	48%	0	29%
O=C(CCCc1c[nH]c2ccccc12)NCCc1c[nH]c2ccccc12	?	·	?	?	-5	45µM*
S=c1[nH]nc(CCc2ccccc2)n1-c1ccc(Cl)cc1	?	-6%	-27%	-19%	-10	?
C/C(=N\NC(N)=S)C1(C)CCCCC1	35µM*	2%	-35%	-17%	2	50µM*
COc1ccccc1-c1nc(SCc2ccccn2)n[nH]1	-14%	11%	10%	17%	-6	50µM*
Cc1c(Cl)cccc1Nc1ncccc1C(=O)O	25µM*!	·	-9%	7%	2	-24%[12.7 µM]
COc1ccc(S(=O)(=O)NCc2cccnc2)cc1NC(=O)c1ccccc1C	-31%	·	·	6%[57 µM]	-73*	·
Cc1cccc(C)c1NC(=O)CN1C(=O)c2cccc3cccc1c23	-7%	·	2%	12%	·	3%[59 µM]
CC(C)=NNc1cc([N+](=O)[O-])cc2c1C(=O)N(C)S2=O (stereo unspecified)	-4%	?	-16%	40%	-4	45µM*
CC(=O)N1CCC2(CC1)CN(C(c1ccccc1)c1ccccc1)C2	·	·	·	·	·	-3%[12.7 µM]
SMILES	JMJD2A Tudor inh	L3MBTL1 block	BAZ2B inh	HP1b chromo inh	PI5P4K alpha inh	G9a block
COc1ccc(CCN2C(=O)c3ccccc3C2(O)c2ncc[nH]2)cc1OC (stereo unspecified)	-6%[11.4 µM]	10%	?	-20%	-5	22µM*
CN(C)c1ccnc2c[cH-]cc12.[Fe].c1ccc(-[c-]2[c-](-c3ccccc3)[c-](-c3ccccc3)[c-](-c3ccccc3)[c-]2-c2ccccc2)cc1 (stereo unspecified)	4µM*	·	1.6µM*	3.2µM*	-9	?
COC(=O)CCc1c(C)[nH]c(=S)[nH]c1=O	-14%	-3%	0%	16%	1	?
CCOc1ccc(NC(=O)c2sc3nc(N4CCOCC4)c4c(c3c2N)CC(C)(C)OC4)cc1	10%	·	-3%	25%	-3	79µM*
Cc1ccccc1OCC(=O)Nc1ccc(-c2nc3cc(Cl)cc(Cl)c3o2)cc1	-17%	·	?	3%	·	-32%[59 µM]
COC(=O)c1cnc2c(C(F)(F)F)cccc2c1OC	-5%	·	4%	32%	-2	-24%[12.7 µM]
CC(=O)Nc1cccc(C(=O)NC(C)c2ccc(-n3ccnc3)cc2)c1 (stereo unspecified)	-14%	·	?	11%	1	45µM*
COc1ccc(-n2c(=O)c(-c3cccs3)nc3cnc(N(C)C)nc32)cc1	·	·	·	·	·	15%[0.501 µM]
Cc1oc(C(C)(C)C)cc1C(=O)Nc1ccc(N2CCOCC2)cc1	-17%	-18%	-25%	-10%	4	45µM*
Cc1cccc(Oc2ccc(NC(=O)c3ccccc3C(=O)O)cc2)c1C	-21%	-30%	?	27%	-20	?
CCOC(=O)c1c(NC(=O)COc2ccc(C(C)(C)C)cc2)sc2c1CCCC2	-20%	·	-15%	8%	·	?
CC(C)[C@@H]1N[C@]2(C(=O)Nc3ccccc32)[C@@H]2C(=O)N(c3cccc(C(F)(F)F)c3)C(=O)[C@@H]21	-7%	4%	11%	34%	·	50µM*
Cc1ccc(S(=O)(=O)N2CCN(c3nc(-c4ccc(CN5CCOCC5)s4)nc4ccccc34)CC2)cc1	-34%	·	·	18%	·	·
N#Cc1ccccc1Sc1ccccc1C(=O)NCC(c1ccco1)N1CCCC1 (stereo unspecified)	?	-7%	50µM*	?	-10	2.8µM*
CCOC(=O)c1[nH]c(CN2CCN(c3ccc(OC)cc3)CC2)c(C(=O)OCC)c1C	50µM*	·	14µM*	45µM*	-2	22µM*
Cc1ccc(S(=O)(=O)N(CCC(=O)O)c2ccccc2)cc1	-5%	9%	-6%	30%	-6	56µM*
S=c1[nH]nc(C2CCCCC2)n1/N=C/c1ccccc1	56µM*	·	-38%	-8%	-4	20µM*
Cc1ccccc1NC(=O)CSc1cn(CC(=O)N(C(C)C)C(C)C)c2ccccc12	6%	·	-5%	57%	·	7%[59 µM]
Cn1c(SCc2ccc(Br)cc2)nnc1-c1ccccn1	-5%	-1%	79µM*	3%	-1	?

Screens deposited in PubChem by National Center for Advancing Translational Sciences (NCATS).
